Data published in paper PMC5540273 (PLoS ONE, 2017).

The compounds below were run on LTK. Settings: concentration: 1 μM, replicates: in singlicate; n = 1.
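Also: KINOMEscan kinase panel screen.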

Point of comparison: `CC(C)c1nc(-c2cccc(NS(=O)(=O)c3c(F)cccc3F)c2F)c(-c2ccnc(Nc3ccc(N4CCOCC4)nc3)n2)s1` [GSK2008607], “%Inh” value 0%. Against it:
- Nc1ncnc2c1nc(-c1ccccc1)n2-c1ccccc1 [SKF-97293] — higher, 9%
- CC(=O)Nc1nc2cnc(Nc3cc(NC(=O)c4cccc(C5(C#N)CC5)c4Cl)ccc3C)nc2s1 — the same, 0%
- c1ccc(Oc2ccc(Nc3ccnc4cc(-c5ccc(CNCCN6CCOCC6)o5)ccc34)cc2)nc1 [GW567145] — the same, 0%
- Cn1cc(-c2[nH]c3cc(NC(=O)[C@H](N)C4CCCCC4)cc4c3c2C=NNC4=O)cn1 — the same, 0%
- COc1cc(Nc2nccc(-c3c(-c4cccc(NC(=O)c5c(F)cccc5F)c4)nn4ccccc34)n2)cc(OC)c1OC [GSK323521] — higher, 26%
- COc1cc(Nc2nccc(N3CCC(NC(=O)c4cc5ccccc5s4)C3)n2)cc(OC)c1OC (stereo not shown) [GSK1379760] — higher, 13%
- Fc1ccc(-c2ncn(C3CCNCC3)c2-c2ccnc(Oc3ccc(-c4ccccc4)cc3)n2)cc1 [SB-245391] — higher, 12%
- COc1cc2c(cc1OCCN1CCNCC1)ncc1c3ccc(C#N)cc3[nH]c21 — the same, 0%
- Cl.Cl.NCC(NCc1ccc(-c2ccnc3[nH]ccc23)s1)c1ccccc1 (stereo not shown) [GSK1321565] — higher, 31%
- O=c1[nH]cc(-c2ccc(N3CCOCC3)cc2)c2sc(-c3cn[nH]c3)cc12 [GSK2276055] — higher, 5%
- O=C(Nc1cccc(-c2nn3ccccc3c2-c2ccnc(Nc3cccc(F)c3)n2)c1)c1c(F)ccc(F)c1Cl [GSK357952] — higher, 10%
- COC(=O)Nc1nc2cc(Oc3ccc(NC(=O)Nc4cc(C(F)(F)F)ccc4F)cn3)ccc2[nH]1.Cl.Cl [GW681170] — higher, 47%
- COCCOCCOc1cc2ncc3c4ccc(C#N)cc4[nH]c3c2cc1OC — higher, 34%
- c1ccc(-c2n[nH]cc2Nc2ccnc3ccccc23)nc1 [GW694077] — the same, 0%
- C[C@@H](Oc1cc(-n2cnc3cc(-c4ccnc(NCCS(C)(=O)=O)c4)ccc32)sc1C(N)=O)c1ccccc1Cl [GSK907232] — the same, 0%
- CN1CCN(CCCNc2nccc(-c3c(-c4ccc(F)cc4)nn4cc(C(F)(F)F)ccc34)n2)CC1 [GW621581] — the same, 0%
- Oc1cc(Nc2ccnc3cc(I)ccc23)ccc1F [GW552771] — higher, 4%
- COc1ccc(-c2coc3ccc(-c4nnc(SCc5ccc(OC)c(C(F)(F)F)c5)o4)cc23)cc1 — higher, 27%
- Cl.c1ccc(-c2ccc3c(Nc4ccc5[nH]ncc5c4)ccnc3c2)nc1 [GW440137] — higher, 18%
- COc1ccc(CNC(=O)NC2CCN(c3ccnc(Nc4ccc(F)cc4)n3)CC2)cc1 [GSK1379788] — higher, 1%
- Cn1cc(-c2ccc3c(c2)CCN3C(=O)Cc2cccc(Cl)c2)c2c(N)ncnc21 [GSK2606590] — higher, 47%
- Cl.NC(=O)c1cccc(Nc2nccc(Nc3ccc(Oc4c(Cl)cccc4Cl)c(Cl)c3)n2)c1 [GW659009] — higher, 80%
- Cc1ccc(F)c(C(=O)Nc2cccc(-c3nn4ccccc4c3-c3ccnc(Nc4cccc(F)c4)n3)c2)c1F [GSK361061] — higher, 9%
- Cc1occc1-c1ncc(OC[C@@H](N)Cc2c[nH]c3ccccc23)cc1-c1ccc2[nH]nc(C)c2c1.O=C(O)C(F)(F)F [GSK682037] — higher, 42%
- Cc1cccc(Nc2nc(N[C@H]3CCNC3)ncc2C(N)=O)c1.Cl [GSK2197149] — the same, 0%
- CN(c1ccc(NC(=O)Nc2cc(C(F)(F)F)ccc2F)cc1)c1ccnc(Nc2ccc(S(N)(=O)=O)cc2)n1 [GW809893] — higher, 95.7%
- CNC(=O)c1ccccc1Nc1nc(Nc2ccc(N3CCOCC3)cc2)ncc1Cl.Cl [GSK1576028] — higher, 100%
- Cl.Cl.NCC(NC(=O)c1cc(-c2ccccc2)c(-c2ccnc3[nH]ccc23)s1)c1ccccc1 (stereo not shown) [GSK1321561] — higher, 21%
- NCCCC(NC(=O)c1cc(Br)c(-c2ccnc3[nH]ccc23)s1)c1ccccc1.O=C(O)C(F)(F)F.O=C(O)C(F)(F)F (stereo not shown) [GSK1287544] — the same, 0%
- O=C(Nc1cccc(Oc2ccc3nc(NC(=O)C4CC4)cn3n2)c1)c1ccccc1C(F)(F)F — higher, 39%
- Nc1n[nH]c2cnc(-c3ccccc3)cc12 [SB-642124] — the same, 0%
- CN1CCN(Cc2cccc(-c3ccc4c(Nc5ccc(Oc6ccccc6)cc5)ccnc4c3)c2)CC1 [GW578342] — higher, 38%
- Nc1ncc(-c2cccnc2)c2scc(-c3ccc4c(c3)CCN4C(=O)Cc3ccccc3)c12 [GSK683281] — higher, 50%
- O=C(Nc1cccc(-c2nn3ncccc3c2-c2ccnc(Nc3ccccc3)n2)c1)c1c(F)cccc1F [GSK198271] — the same, 0%
- Cl.c1ccc(-c2ccc3c(Nc4ccc5[nH]ccc5c4)ccnc3c2)nc1 [GW440138] — higher, 18%
- Cc1ccc(C(=O)Nc2ccc(Nc3ccnc4cc(-c5nccs5)ccc34)cc2O)cc1.Cl [GW494702] — higher, 1%
